Bioassay records: PubChem BioAssay, The Scripps Research Institute Molecular Screening Center
Hits are enriched below; roughly 1.3% of the tested compounds scored in any of these assays.
Fam108B inh: Fam108B inhibition, counter-screen for RBBP9 inhibitors | recombinant Fam108B, FP-Rh probe fluorescence polarization | inhibition, % at 9.51 µM | 0.33% of 300,000 active;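 active = inhibition above the screen mean inhibition plus 3 SD, computed separately per campaign, cut at about 18% in these data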;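 note: inhibitors lower polarization as less probe binds the enzyme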
PREPL inh: inhibitors of human prolyl oligopeptidase-like enzyme PREPL | AID 2751 | 0.68% of 320,000 active | inhibition, % at 5.96 µM | recombinant PREPL, fluorescence polarization activity-based probe;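 note: 0% = enzyme with DMSO and 100% = wells lacking enzyme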
LYPLA2 inh: counter-screen for PME1 inhibitors: inhibitors of human LYPLA2; O95372; inhibition, % at 5.9 µM; 0.38% of 320,000 active; recombinant LYPLA2, FP-Rh probe fluorescence polarization;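 active = inhibition above the screen-wide mean plus 3 SD, limit set per campaign, cut at about 26% in these data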;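 note: 0% = LYPLA2 with DMSO and 100% = wells lacking LYPLA2 enzyme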
LYPLA1 counter: LYPLA1 (human) inhibition in PME1 counter-screen | AID 2174 | 0.16% of 320,000 active | inhibition, % at 5.9 µM | O75608 | recombinant LYPLA1, FP-Rh probe fluorescence polarization;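 active = inhibition above the mean of all tested compounds plus 3 SD, set per campaign, cut at about 14% in these data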;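 note: inhibitors block serine hydrolase probe labeling of LYPLA1 so polarization falls; 0% = enzyme with DMSO and 100% = wells lacking LYPLA1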
PME-1 primary: PME-1 (human) inhibition | inhibition, % at 5.9 µM | 0.53% of 320,000 active | recombinant PME-1, FP-Rh probe fluorescence polarization;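 active = inhibition above the campaign mean of all compounds plus 3 SD, cut at about 26% in these data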;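 note: competitive labeling of PME-1 active site by serine hydrolase directed probe; 0% = PME-1 with DMSO and 100% = wells lacking PME-1 enzyme; inhibitors block probe labeling so polarization falls and inhibition rises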
Target sequence (Q9Y570 whole entry, looked up): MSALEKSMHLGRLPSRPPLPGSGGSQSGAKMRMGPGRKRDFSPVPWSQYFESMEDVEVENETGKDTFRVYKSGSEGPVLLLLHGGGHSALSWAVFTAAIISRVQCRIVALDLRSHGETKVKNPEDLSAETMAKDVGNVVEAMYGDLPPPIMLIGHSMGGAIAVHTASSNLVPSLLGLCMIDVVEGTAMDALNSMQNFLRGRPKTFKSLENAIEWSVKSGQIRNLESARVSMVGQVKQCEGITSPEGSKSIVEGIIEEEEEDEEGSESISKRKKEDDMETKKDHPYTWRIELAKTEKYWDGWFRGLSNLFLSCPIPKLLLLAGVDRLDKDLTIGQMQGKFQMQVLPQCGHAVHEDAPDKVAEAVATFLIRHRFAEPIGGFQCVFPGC
PREPL confirm: human PREPL inhibition, confirmation | recombinant PREPL, fluorescence polarization activity probe | inhibition, % at 5.96 µM | 67% of 2,000 active | shares compounds with PREPL inh;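 note: 0% = protein with DMSO and 100% = wells lacking protein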
Numbers without * were called inactive. Cut-off read from the data, not from the text of the source, unless noted: active = inhibition above about 43%; inactive = the rest.

Results for O=C(C1=C[C@@H](c2ccc(Br)cc2)C[C@@H](OCCCCO)O1)N1CCN(Cc2ccccc2)CC1 ?
Fam108B inh: 0.3; PREPL inh: 62.7*; LYPLA2 inh: 7.0; LYPLA1 counter: -4.4; PME-1 primary: 0.6; PREPL confirm: 57.2*

How did CN(C)c1ccc(/C=N/NC(=S)NCc2ccccc2)cc1 do in these assays?
Fam108B inh: 7.6; PREPL inh: 50.9*; LYPLA2 inh: 8.5; LYPLA1 counter: 0.1; PME-1 primary: 5.5; PREPL confirm: 54.9*

What do the screens show for `Cc1ccc(S(=O)(=O)Nc2ccc(Br)cc2C(NCC(=O)O)c2ccccc2)cc1` (configuration not stated)?
Fam108B inh: -2.0; PREPL inh: 12.8; LYPLA2 inh: 0.2; LYPLA1 counter: -1.0; PME-1 primary: 4.0

Results for CCCCC1=CC2=C(c3ccco3)C(=O)C(C)(OC(=O)c3ccc(OC)cc3)C(=O)C2=CN1CCN1CCOCC1 (configuration not stated) ?
Fam108B inh: 1.7; PREPL inh: 59.5*; LYPLA2 inh: -2.9; LYPLA1 counter: -2.0; PME-1 primary: 2.7; PREPL confirm: 46.5*

Results for CC1=CCC2COC(c3ccc[n+](Cc4ccccc4)c3)C1C2 (configuration not stated) ?
Fam108B inh: 3.2; PREPL inh: 49.3*; LYPLA2 inh: 1.7; LYPLA1 counter: -0.4; PME-1 primary: -1.8; PREPL confirm: 36.2

What do the screens show for `CCCSc1ccc([C@@H]2[C@@H]3C(=O)N(C)C(=O)[C@@H]3[C@]3(C(=O)OC)CCCN23)cc1OC`?
Fam108B inh: 1.6; PREPL inh: -3.5; LYPLA2 inh: -0.3; LYPLA1 counter: 0.8; PME-1 primary: -4.0

What do the screens show for `COC(=O)/C=C1\SC(=NC(=O)c2ccc(-c3ccccc3)cc2)NC1=O`?
PREPL inh: 9.2

What do the screens show for `O=C(CSc1ccccc1)N1CCCC(N2CCN(c3ccc(F)cc3)CC2)C1` (configuration not stated)?
Fam108B inh: 1.7; PREPL inh: -28.1; LYPLA2 inh: 0.8; LYPLA1 counter: 3.6; PME-1 primary: -0.3

What do the screens show for `O=C(C1=C[C@H](c2ccc(Br)cc2)C[C@H](OCc2ccc(CO)cc2)O1)N1CCOCC1`?
Fam108B inh: 5.6; PREPL inh: 43.5*; LYPLA2 inh: -0.7; LYPLA1 counter: -0.8; PME-1 primary: 4.2; PREPL confirm: 42.6

How did Cc1ccc(NC(=O)COc2cccc(/C=C3\SC(=S)N(CCC(=O)O)C3=O)c2)cc1Cl do in these assays?
Fam108B inh: -5.3; PREPL inh: 52.4*; LYPLA2 inh: 8.6; LYPLA1 counter: -3.4; PME-1 primary: 32.5*; PREPL confirm: 27.9

What do the screens show for `Cc1cccnc1Nc1nc(-c2ccccn2)cs1`?
Fam108B inh: 3.4; PREPL inh: 23.1; LYPLA2 inh: 10.1; LYPLA1 counter: 3.5; PME-1 primary: 12.0

What do the screens show for `c1ccc2c(NCCc3c[nH]c4ccccc34)c3ccccc3nc2c1`?
Fam108B inh: 0.7; PREPL inh: 49.9*; LYPLA2 inh: 4.4; LYPLA1 counter: 6.3; PME-1 primary: -81.5; PREPL confirm: 57.2*

Results for O=C(Nc1ccc2nc(-c3ccco3)c(-c3ccco3)nc2c1)N1CCN(c2ccccn2)CC1 ?
Fam108B inh: 10.0; PREPL inh: 73.6*; LYPLA2 inh: -6.8; LYPLA1 counter: -6.4; PME-1 primary: 2.6; PREPL confirm: 37.8

Results for COc1cccc(C(=O)Nc2cc(C(=O)NCc3ccc(C)cc3)ccc2N2CCC3(CC2)CC(c2cccc(Br)c2)=NO3)c1 ?
Fam108B inh: -6.1; PREPL inh: 2.9; LYPLA2 inh: -3.9; LYPLA1 counter: -4.3; PME-1 primary: -4.5

How did CC(NC(=O)COC(=O)C1CCN(c2ccc(C(F)(F)F)cn2)CC1)c1ccc(Br)cc1 (configuration not stated) do in these assays?
Fam108B inh: -1.5; PREPL inh: 2.1; LYPLA2 inh: -7.2; LYPLA1 counter: -5.9; PME-1 primary: -2.7

Results for O=C(CP(=O)(c1ccccc1)c1ccccc1)Nc1nc2ccccc2s1 ?
Fam108B inh: -2.1; PREPL inh: 50.0*; LYPLA2 inh: 6.3; LYPLA1 counter: -0.8; PME-1 primary: 5.9; PREPL confirm: 41.2

What do the screens show for `O=C(C[C@H]1C/C=C\CC[C@@H](Cc2ccc(F)cc2)C(=O)OC[C@H]2CCCN2C1=O)NCCO`?
PREPL inh: 38.1

What do the screens show for `Cc1ccc(OCC(=O)Nc2oc(-c3ccccc3)c(-c3ccccc3)c2C#N)cc1`?
Fam108B inh: -9.4; PREPL inh: 0.6; LYPLA2 inh: -22.7; LYPLA1 counter: -17.9; PME-1 primary: -15.0
